Data on 14 compounds can be found in PubChem BioAssay (NCATS).

Values without a mark were called inactive. Inconclusive results are not listed. Active and inactive are the calls of the source. Unless noted, the call rests on the fitted dose curve; in most records, active means well fitted curve in the direction sought with a large enough effect; inconclusive means small, poorly fitted or top-dose-only effect, or another doubt; inactive means no such curve, though single readings can be large; an effect the other way counts as inactive or inconclusive.

The target in test [1] is Arylsulfatase A (Homo sapiens) (UniProt P15289). The test is described as follows: qHTS screen for enhancers of Arylsulfatase A (ASA1): LOPAC Validation Assay (AID 720538). The gist of the method:
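First, ASA-I179S fibroblasts from an MLD patient adhered for 6 hrs. Next, compounds were added for 48h. Then pNCS substrate (0.5mM final) with lysis buffer reacted 14h at room temperature before NaOH stop and fluorescence measurement.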

Test [2] is described as follows: qHTS for compounds that reverse cellular toxicity of Amyloid beta (A-beta) peptide in yeast: LOPAC Validation Assay (AID 720559).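 Further: plate controls were DMSO for no effect and equimolar ferric chloride plus clioquinol rescue for full effect.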 The gist of the method:
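Activity is expressed relative to DMSO and an equimolar ferric chloride/clioquinol mix. Compounds were pinned into medium with A-beta-expressing yeast, grown 48 hr at 30 C, then read by absorbance at 600 nm.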
On the technique in general: Quantitative high-throughput screening tests each substance at several concentrations.

Test [3] in a line: qHTS for Activators of Parkin Expression: LOPAC Validation Assay (NLuc Reporter) (AID 720572; further: potency means the concentration at half of the fitted maximal effect;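 on activation: 0% = DMSO and 100% = positive control compound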). Put shortly:
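Neuronal line stably carrying a FLuc/NLuc coincidence reporter under the Parkin promoter, seeded 24 h, then dosed in 7-point series for 24 h at 37 C. NLuc luminescence read after FLuc; normalized to DMSO and positive control (100%).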

Test [4] can be described thus: qHTS for Activators of Parkin Expression: LOPAC Validation Assay (FLuc Reporter) (AID 720573;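 further: 0% = DMSO and 100% = positive control compounds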). Put shortly:
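A neuronal cell line harbouring FLuc and NLuc reporters behind the Parkin promoter was exposed to compounds for 24 h. Firefly luciferase signal, measured after 10 min with detection reagent, was scaled to DMSO and positive-control wells.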

For test [5], the target named is Hexokinase-4 (Homo sapiens) + Glucokinase regulatory protein (Homo sapiens) (UniProt P35557+Q14397). The test is described as follows: qHTS assay for inhibitors of recombinant human GCK-GKRP interaction: Diaphorase-coupled assay (AID 743205). Put shortly: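 Inhibitors of the GCK–GKRP complex relieve GKRP suppression of GCK, detected through a G6PDH–diaphorase cascade reducing resazurin. Human GST-GCK and FLAG-GKRP are used at 10 nM with 5 mM glucose and 0.4 mM ATP.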

Test [6] can be described thus: qHTS assay for small molecule agonists of the antioxidant response element (ARE) signaling pathway (AID 651741; active means well fitted activation curve with a large enough effect in the signal ratio; the % refers to the signal ratio; further: % of control where 0% means no effect). The gist of the method: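 ARE-bla HepG2 cells (beta-lactamase reporter under ARE control) were plated at 2,000 cells/well, preincubated 5 h at 37 C/5% CO2, then treated with DMSO-dissolved compounds for 16 h at 37 C; LiveBLAzer B/G FRET substrate added, fluorescence read after 2 h at room temperature.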

A short description of test [7]: qHTS assay for small molecule activators of the nuclear factor-kappa B (NF-kB) signaling pathway (AID 651749; active means well fitted activation curve with a large enough effect in the signal ratio; the % refers to the signal ratio; further: series mostly up to about 77 µM; % of control where 0% means no effect). The conditions noted are these: NF-kB-bla ME-180 cells, beta-lactamase FRET ratio, 16 h; stronger effect = higher value. The gist of the method: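 ME-180 cells stably carrying a beta-lactamase reporter under an NF-kB response element were exposed to compound or DMSO vehicle for 16 hr at 37C, 5% CO2. Pathway activation was read by FRET, since reporter expression disrupts FRET.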

The nature of test [8]: qHTS assay for small molecule disruptors of the mitochondrial membrane potential - 1 hr assay (AID 651754; calls by dose curve; further: on the % scale 0 is the no-effect control and ±100 the full control effect; nearly all actives have a fitted effect of over 35% in size). Put shortly:
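Steps: seed HepG2 cells and let attach overnight; pin-transfer compound or vehicle; incubate 1 hr at 37C; add Mito-MPS dye for 30 min; read two-channel fluorescence for monomer and aggregate forms.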

A short description of test [9]: qHTS assay for small molecule disruptors of the mitochondrial membrane potential - 5 hr assay (AID 651755; calls by dose curve; further: on the % scale 0 is the no-effect control and ±100 the full control effect; nearly all actives have a fitted effect of over 40% in size). Put shortly:
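HepG2 cells, attached overnight at 37C, were exposed to compound or DMSO for 5 hr at 37C, 5% CO2. Mito-MPS dye was then added for 30 min, and fluorescence read at 490/535 nm (monomers) and 540/590 nm (aggregates).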

Test [10] deals with Tumor necrosis factor (Homo sapiens) (UniProt P01375). The test is described as follows: qHTS assay to identify small molecules that stimulate Tumor Necrosis Factor-alpha (TNF-alpha) secretion (AID 651757; active means well fitted curve in the direction sought with a large enough effect in the signal ratio; the % refers to the signal ratio; further: 0% is about no effect). The gist of the method: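 Secreted TNF-alpha from compound-treated THP-1 cells (17 hrs, 37 C) was quantified with a homogeneous time-resolved fluorescence antibody assay.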

Test [11] in a line: qHTS assay for environmental chemicals that activate the Aryl hydrocarbon Receptor (AhR) signaling pathway (AID 651777). Further: % of control where 0% means no effect; nearly all actives have a fitted effect of over 15% in size. As to conditions: 1A2-DRE human hepatoma cells, luciferase, 24 h; stronger effect = higher value. Put shortly: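 Human hepatoma 1A2-DRE cells, stably carrying a dioxin response element and CYP1A2 promoter driving luciferase, were exposed to compounds for 24 hr at 37 C and 5% CO2. Luciferase signal was then read after 30 min One-Glo at room temperature.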

The target of test [12] is Peroxisome proliferator-activated receptor alpha (Homo sapiens) (UniProt Q07869). The test is described as follows: qHTS assay for small molecule agonists of the peroxisome proliferator-activated receptor alpha (PPARalpha) signaling pathway (AID 651778). Further: % of control where 0% means no effect. As to conditions: PathHunter PPARalpha complementation, chemiluminescence, 6 h; max response: stronger effect = higher value. The gist of the method: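 Cells plated at 2,000/well and held overnight at 37 C, 5% CO2, then compound added by pin tool for 6 hr; after PathHunter detection reagent and 60 min at room temperature, chemiluminescence from enzyme complementation was read.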

Test [13] has as its target Nuclear receptor ROR-gamma (Homo sapiens) (UniProt P51449). The test is described as follows: qHTS assay for small molecule antagonists of the retinoid-related orphan receptor gamma (ROR-gamma) signaling pathway (AID 651802).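 Further: CHO cells with doxycycline-induced ROR-gamma expression; series mostly up to about 92 µM; on the % scale 0 is the no-effect control and ±100 the full control effect; nearly all actives have a fitted effect of over 60% in size.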 The gist of the method: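 Antagonism is scored as a fall in luminescence from a RORE-luciferase reporter in CHO cells expressing ROR under a TET-inducible promoter, measured 16hr after doxycycline induction in the presence of compound.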

Test [14] in a line: qHTS assay for small molecule agonists of the antioxidant response element (ARE) signaling pathway measured by Nrf2-dependant transcriptional activity (AID 720636; active means well fitted curve in the direction sought with a large enough effect in the repeat runs; an effect the other way counts as inactive or inconclusive; further: % of control where 0% means no effect). The gist of the method:
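ARE-luc HepG2 cells carrying an Nrf2-responsive luciferase reporter were plated in medium with 1% dialyzed FBS, left 6 hr at 37 C to attach, then exposed to compound for 16 hr. Luciferase luminescence was read after ONE-Glo addition.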

Test [15] can be described thus: qHTS assay for small molecule antagonists of the retinoid-related orphan receptor gamma (ROR-gamma) signaling pathway - cell viability counter screen (AID 720652; active means well fitted curve in the direction sought with a large enough effect in the repeat runs; an effect the other way counts as inactive or inconclusive;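 further: CHO reporter cells with doxycycline-induced ROR-gamma expression; series mostly up to about 92 µM; compound exposure lasted 16 hr before ATP read; on the % scale 0 is the no-effect control and ±100 the full control effect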). Put shortly:
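Cytotoxicity is quantified via intracellular ATP (CellTiter-Glo luminescence) in doxycycline-induced CHO ROR response element-luciferase reporter cells treated with compound for 16 hr at 37 C, 5% CO2.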

Test [16] can be described thus: qHTS assay for small molecule agonists of the antioxidant response element (ARE) signaling pathway measured by Nrf2-dependant transcriptional activity - cell viability counter screen (AID 720653; active means well fitted curve in the direction sought with a large enough effect in the repeat runs; an effect the other way counts as inactive or inconclusive; further: on the % scale 0 is the no-effect control and ±100 the full control effect). The conditions noted are these: ARE-bla HepG2 viability, CellTiter-Glo ATP luminescence, 16 h; stronger effect = lower value. Put shortly:
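ARE-bla HepG2 cells (2,000/well) rested 5 hrs at 37C/5% CO2, then exposed to compounds in DMSO for 16 hrs. Viability was read in the same wells as intracellular ATP by luminescence, 30 min at room temperature after reagent addition.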

Test [17] concerns the target Tyrosine-protein kinase Yes (Homo sapiens) (UniProt P07947). The test is described as follows: qHTS for small molecule inhibitors of Yes1 kinase: Primary Screen (AID 686947). Further: potency means the concentration at half of the fitted maximal effect; nearly all actives have a fitted effect of over 60% in size. The conditions noted are these: Yes1 kinase biochemical qHTS inhibition. The gist of the method: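 ADP-Glo luminescence readout; final 4 nM Yes1, 0.1 mM ATP, 0.3 mg/mL poly(E4Y), Tris pH 7.5, MgCl2, DTT, Brij-35. 20 min compound preincubation, 60 min reaction at RT. Normalized to DMSO wells with and without enzyme.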

Test [18] in a line: qHTS for small molecule inhibitors of Yes1 kinase: Counter Assay (AID 686950).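 Further: no kinase present so only ADP-Glo detection of a fixed ADP amount is tested; luminescence from ADP-Glo reporting ADP in a fixed ATP and ADP mixture; series mostly up to about 77 µM; 0% = DMSO wells with ATP plus ADP and -100% = ATP-only wells without ADP.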 The gist of the method:
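Enzyme-free ADP-Glo interference check: compounds were preincubated 20 min in buffer, then an ATP/ADP mix (0.08 mM ATP, 0.02 mM ADP final) was added for 60 min at room temperature before two-step ADP-Glo luminescence detection.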

Arylsulfatase A (Homo sapiens), sequence (P15289 whole entry, looked up): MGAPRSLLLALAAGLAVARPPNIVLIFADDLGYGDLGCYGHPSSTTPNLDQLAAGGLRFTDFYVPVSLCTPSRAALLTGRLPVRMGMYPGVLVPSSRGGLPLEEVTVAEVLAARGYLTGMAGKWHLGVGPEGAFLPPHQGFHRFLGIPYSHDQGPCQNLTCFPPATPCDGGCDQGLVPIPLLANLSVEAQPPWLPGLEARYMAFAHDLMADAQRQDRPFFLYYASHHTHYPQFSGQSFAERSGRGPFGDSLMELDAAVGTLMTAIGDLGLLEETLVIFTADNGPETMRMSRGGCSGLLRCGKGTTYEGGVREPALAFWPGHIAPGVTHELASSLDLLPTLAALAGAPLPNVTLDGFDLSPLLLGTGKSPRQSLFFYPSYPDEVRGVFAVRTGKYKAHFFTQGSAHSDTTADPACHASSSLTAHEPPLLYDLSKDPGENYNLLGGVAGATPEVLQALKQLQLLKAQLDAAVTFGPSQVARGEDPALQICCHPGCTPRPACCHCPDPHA
Hexokinase-4 (Homo sapiens) + Glucokinase regulatory protein (Homo sapiens), sequence (P35557 whole entry, looked up): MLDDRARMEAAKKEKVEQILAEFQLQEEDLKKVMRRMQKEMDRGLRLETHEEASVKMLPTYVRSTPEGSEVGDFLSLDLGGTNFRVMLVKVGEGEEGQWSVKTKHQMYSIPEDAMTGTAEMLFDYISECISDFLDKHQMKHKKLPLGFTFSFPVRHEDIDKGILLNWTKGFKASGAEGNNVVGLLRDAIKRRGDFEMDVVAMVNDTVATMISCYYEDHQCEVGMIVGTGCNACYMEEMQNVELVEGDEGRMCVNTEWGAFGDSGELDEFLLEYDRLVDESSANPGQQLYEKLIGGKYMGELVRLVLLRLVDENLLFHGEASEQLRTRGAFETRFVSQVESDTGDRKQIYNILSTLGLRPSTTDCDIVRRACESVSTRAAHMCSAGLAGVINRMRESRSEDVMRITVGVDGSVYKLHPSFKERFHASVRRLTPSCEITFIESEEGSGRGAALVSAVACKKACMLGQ
Hexokinase-4 (Homo sapiens) + Glucokinase regulatory protein (Homo sapiens), sequence (Q14397 whole entry, looked up): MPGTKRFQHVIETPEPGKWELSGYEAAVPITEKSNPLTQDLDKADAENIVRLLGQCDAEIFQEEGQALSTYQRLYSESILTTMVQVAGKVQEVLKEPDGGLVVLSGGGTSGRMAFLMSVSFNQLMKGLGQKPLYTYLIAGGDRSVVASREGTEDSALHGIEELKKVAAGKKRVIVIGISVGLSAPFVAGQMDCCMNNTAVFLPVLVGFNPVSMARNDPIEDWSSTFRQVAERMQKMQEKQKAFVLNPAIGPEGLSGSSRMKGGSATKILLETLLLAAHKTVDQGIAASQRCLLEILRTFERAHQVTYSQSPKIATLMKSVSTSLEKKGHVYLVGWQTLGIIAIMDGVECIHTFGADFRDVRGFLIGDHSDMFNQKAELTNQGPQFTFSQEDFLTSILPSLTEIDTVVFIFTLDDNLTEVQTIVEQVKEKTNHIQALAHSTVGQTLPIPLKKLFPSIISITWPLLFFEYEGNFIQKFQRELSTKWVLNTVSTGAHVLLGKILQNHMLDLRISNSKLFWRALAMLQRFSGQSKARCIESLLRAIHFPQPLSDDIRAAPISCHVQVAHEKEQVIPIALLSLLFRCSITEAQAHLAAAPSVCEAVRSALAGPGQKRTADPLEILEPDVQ
Peroxisome proliferator-activated receptor alpha (Homo sapiens), sequence (Q07869 whole entry, looked up): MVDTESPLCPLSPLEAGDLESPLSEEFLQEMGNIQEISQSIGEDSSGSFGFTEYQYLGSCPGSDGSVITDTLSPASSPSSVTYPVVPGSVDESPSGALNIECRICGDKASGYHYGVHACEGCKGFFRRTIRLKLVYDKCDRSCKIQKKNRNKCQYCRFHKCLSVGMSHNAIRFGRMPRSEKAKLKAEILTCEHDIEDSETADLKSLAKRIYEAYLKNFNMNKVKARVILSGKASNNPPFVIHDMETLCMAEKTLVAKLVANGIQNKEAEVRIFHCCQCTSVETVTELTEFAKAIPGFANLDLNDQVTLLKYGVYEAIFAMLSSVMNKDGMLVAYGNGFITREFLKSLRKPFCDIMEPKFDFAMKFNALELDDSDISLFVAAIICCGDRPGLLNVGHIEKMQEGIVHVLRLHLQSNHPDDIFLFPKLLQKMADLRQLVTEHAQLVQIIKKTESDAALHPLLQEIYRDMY
Nuclear receptor ROR-gamma (Homo sapiens), sequence (P51449 whole entry, looked up): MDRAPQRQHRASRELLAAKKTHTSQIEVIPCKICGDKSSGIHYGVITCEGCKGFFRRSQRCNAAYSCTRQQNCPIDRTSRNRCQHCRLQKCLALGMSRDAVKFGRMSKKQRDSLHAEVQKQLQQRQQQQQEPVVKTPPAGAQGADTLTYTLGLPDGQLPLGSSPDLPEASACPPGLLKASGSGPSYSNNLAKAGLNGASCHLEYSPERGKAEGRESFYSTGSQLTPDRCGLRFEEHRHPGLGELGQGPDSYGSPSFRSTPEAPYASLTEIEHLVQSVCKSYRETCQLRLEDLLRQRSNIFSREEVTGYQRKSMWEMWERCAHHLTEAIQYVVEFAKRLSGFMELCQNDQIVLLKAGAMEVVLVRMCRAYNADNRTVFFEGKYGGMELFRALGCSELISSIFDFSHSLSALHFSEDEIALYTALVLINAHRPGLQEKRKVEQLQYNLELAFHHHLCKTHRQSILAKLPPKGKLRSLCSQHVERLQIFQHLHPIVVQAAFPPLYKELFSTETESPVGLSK
Tyrosine-protein kinase Yes (Homo sapiens), sequence (P07947 whole entry, looked up): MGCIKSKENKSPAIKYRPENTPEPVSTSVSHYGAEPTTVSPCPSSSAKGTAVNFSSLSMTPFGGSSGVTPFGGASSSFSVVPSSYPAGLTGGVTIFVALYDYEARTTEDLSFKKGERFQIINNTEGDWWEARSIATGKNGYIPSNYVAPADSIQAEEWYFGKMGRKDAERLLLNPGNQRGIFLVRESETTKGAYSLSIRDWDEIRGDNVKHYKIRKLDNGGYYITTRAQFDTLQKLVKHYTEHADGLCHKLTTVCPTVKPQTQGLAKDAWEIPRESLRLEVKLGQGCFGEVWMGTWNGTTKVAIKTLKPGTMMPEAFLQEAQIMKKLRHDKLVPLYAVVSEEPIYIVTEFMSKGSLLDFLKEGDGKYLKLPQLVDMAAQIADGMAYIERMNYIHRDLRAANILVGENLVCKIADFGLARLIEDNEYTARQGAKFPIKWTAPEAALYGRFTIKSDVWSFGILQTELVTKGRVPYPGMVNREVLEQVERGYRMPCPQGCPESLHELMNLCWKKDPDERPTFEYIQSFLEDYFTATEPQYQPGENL
Tumor necrosis factor (Homo sapiens), sequence (P01375 whole entry, looked up): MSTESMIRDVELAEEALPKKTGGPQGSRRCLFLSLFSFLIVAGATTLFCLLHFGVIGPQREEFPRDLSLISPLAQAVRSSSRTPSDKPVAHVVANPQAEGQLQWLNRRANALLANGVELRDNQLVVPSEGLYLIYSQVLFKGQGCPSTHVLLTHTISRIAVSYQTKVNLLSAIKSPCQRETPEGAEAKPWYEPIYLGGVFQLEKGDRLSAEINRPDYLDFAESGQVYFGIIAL

As for `COC1(C2=NCCN2)COc2ccccc2O1` (stereo unspecified), the Potency result in test [1], in test [3], in test [4] and in test [5] was “inactive” throughout. In [2], the outcome was inactive.

`CC(C)(C)c1cc(/C=C(\C#N)C(N)=S)cc(C(C)(C)C)c1O`: the Potency result in test [1], in test [3], in test [4] and in [5] was “inactive” throughout. In test [2], the result was inactive.

With `N#C/C(=C\c1ccc(O)c(O)c1)C(=O)NCCCNC(=O)/C(C#N)=C/c1ccc(O)c(O)c1`, the Potency result in [1], in test [3] and in test [4] was “inactive” in each case. The compound was called inactive in test [2].

As for `CC(N)=NCCCC[C@@H](N)C(=O)O`, the Potency entry in [1], in test [3], in test [4] and in test [5] was “inactive” each time. Also, the compound was called inactive in test [2].

With `COc1cc(CC(=O)O)ccc1O`, the Potency result in test [1], in [3], in test [4] and in test [5] was “inactive” throughout. Also, the call in test [2] was inactive.

Turning to `CC(O)C(O)[C@H]1CNc2nc(N)[nH]c(=O)c2N1` (stereo partly specified), the Potency result in test [1], in test [3], in [4] and in test [5] was “inactive” each time. In test [2], the result was inactive.

With `NC(=O)c1ccccc1`, the Potency entry in test [6], in test [1], in [3], in [4] and in test [5] was “inactive” throughout. Besides, the values for the activation in [7] and in test [11] were 1.72% and 0.0429%, respectively. For the same compound, the compound was called inactive in test [8], in test [9], in test [10], in test [13], in [2] and in [14]. Further, the compound was classed as inactive in [15]. In addition, the values for the max response in test [12] and in test [16] were 0.54% and -5%, respectively.

For `CC(C)Cn1c(=O)n(C)c(=O)c2[nH]cnc21`, the Potency entry in [1], in test [3], in test [4] and in test [5] was “inactive” each time. Besides, the compound was called inactive in test [2].

In the case of `N=C(N)c1ccc(OCCCCCOc2ccc(C(=N)N)cc2)cc1` (tested in a mixture with another compound), the Potency result in test [1], in test [3], in [4] and in test [5] was “inactive” in each case. Further, in test [2], the outcome was inactive.

Regarding `CCCc1c(-c2ccc(O)cc2)nn(-c2ccc(O)cc2)c1-c1ccc(O)cc1`, the activation in test [7] was -3.76%; in [11] it was -1.12%. Besides, the results for the max response in test [12] and in [16] were -1.98% and -5.61%, respectively. The Potency result in test [1], in test [4] and in [5] was “inactive” throughout. Besides, the outcome in test [2] and in test [14] was inactive. Further, the Potency in test [3] is 2060 nM (active).

For the compound `NCCCCN=C(N)N`, the Potency entry in test [1], in [3], in [4] and in test [5] was “inactive” each time. In addition, in test [2], the result was inactive.

Turning to `CCC1(O)CC2CN(CCc3c([nH]c4ccccc34)[C@@](C(=O)OC)(c3cc4c(cc3OC)N(C)C3[C@]45CCN4CC=C[C@@](CC)([C@@H](OC(C)=O)[C@]3(O)C(=O)OC)[C@H]45)C2)C1` (stereo partly specified), the Potency result in test [1], in test [3], in test [4] and in test [5] was “inactive” throughout. Besides, in test [2], the compound was classed as inactive.

`NCCS(=O)O`: the Potency entry in [1], in test [3], in test [4] and in test [5] was “inactive” throughout. Besides, the compound was classed as inactive in test [2].

For the compound `CN(C)S(=O)(=O)c1ccc2c(c1)/C(=C/c1cc3c([nH]1)CCCC3)C(=O)N2`, the Potency in test [17] is 97.2 nM (active). Further, the call in test [18] and in test [2] was inactive. The Potency result in test [1], in test [3] and in test [5] was “inactive” throughout.
